Some test systems named below: NCI-H23 lung; NCI-H226 lung; NCI-H322M lung; HOP-62 NSCLC; NCI-H460 lung; HOP-92 NSCLC; NCI-H522 lung; A549/ATCC NSCLC; 786-0 renal; COLO 205 colon.
Common to all, as to assay: NCI-60 one-dose screen, 48 h (100 = growth as untreated, 0 = no growth, -100 = all killed)
Holding throughout (conditions): 10 µM unless noted

The panel holds about 83,000 compounds, 20% with a hit somewhere; the sample as a whole holds those more often.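 Single-concentration screen, 48 h exposure, 96-well plates. Endpoint: percent growth. Below 10 = active.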 A number with no mark means an inactive call. Calls of active or inactive are those of the source.

`N#Cc1c(Cl)nc(SCC2CO2)nc1-c1ccccc1` (stereo not given): the growth in the assay on NCI-H23 lung was 101%; in the assay with NCI-H226 lung, 114%; in the assay with NCI-H322M lung, 105%; with HOP-62 NSCLC, 92.8%; in the assay on NCI-H460 lung, 101%; in the assay on HOP-92 NSCLC, 89.8%. Besides, the growth in the assay on NCI-H522 lung was 101%; in the assay on A549/ATCC NSCLC, 124%; in the assay on 786-0 renal, 99.5%; in the assay with COLO 205 colon, 131%.

Regarding `Nc1nc(N)c2c(n1)NC(c1ccc(F)cc1)C1CCc3ccccc3C1=N2` (stereo not given), the growth with NCI-H23 lung was 51.1%; in the assay with NCI-H226 lung it was 53.1%; with NCI-H322M lung it was 67.3%; in the assay with HOP-62 NSCLC, 74.1%; in the assay on NCI-H460 lung, 26.2%; in the assay on HOP-92 NSCLC, 74.1%. Further, the growth in the assay with NCI-H522 lung is 101%; with A549/ATCC NSCLC, 58.6%; in the assay on 786-0 renal, 60.9%; in the assay with COLO 205 colon, 48.4%.

Consider `CC1(C(=O)O)CCC(N)(C(=O)O)C1(C)C` (stereo not given), for which the growth is 113% in the assay with NCI-H23 lung; 108% in the assay with NCI-H226 lung; 108% in the assay on NCI-H322M lung; 99.5% in the assay on HOP-62 NSCLC; 117% with NCI-H460 lung; 89.4% in the assay on HOP-92 NSCLC. In addition, the growth in the assay on NCI-H522 lung is 97.1%; in the assay on A549/ATCC NSCLC it was 110%; in the assay on 786-0 renal, 109%; with COLO 205 colon, 104%.

Consider `CCCCC1COc2cccc3c2N1C=C/C3=C\C(=O)n1ccc2ccccc21` (stereo not given), for which the growth with NCI-H23 lung was 76.5%; in the assay with NCI-H226 lung, 84%; with NCI-H322M lung it was 96.4%; with HOP-62 NSCLC, 79.2%; in the assay with NCI-H460 lung, 88.2%; in the assay with HOP-92 NSCLC, 63.3%. For the same compound, the growth was 56% with NCI-H522 lung, 78.7% in the assay on A549/ATCC NSCLC, 90.1% with 786-0 renal and 91% in the assay on COLO 205 colon.

With `CC1(C)[C@@H](NOCCCN)CC[C@]2(C)[C@H]3C(=O)C=C4[C@@H]5C[C@](C)(C(=O)O)CC[C@]5(C)CC[C@@]4(C)[C@]3(C)CC[C@@H]12`, the growth with NCI-H23 lung was -39.4% [100 µM] (active); in the assay on NCI-H226 lung it was -44.8% [100 µM] (active); in the assay on NCI-H322M lung it was -94.4% [100 µM] (active); in the assay on HOP-62 NSCLC it was -84.4% [100 µM] (active); in the assay on NCI-H460 lung it was -67.2% [100 µM] (active); in the assay on HOP-92 NSCLC it was -71.8% [100 µM] (active). Further, the growth in the assay on NCI-H522 lung was -57.7% [100 µM] (active); in the assay on A549/ATCC NSCLC it was -27.4% [100 µM] (active); in the assay on 786-0 renal, -78.6% [100 µM] (active); in the assay with COLO 205 colon, -68.2% [100 µM] (active).

Take `CCOC(CNC(=O)c1cccc([N+](=O)[O-])c1)OCC`: the growth with NCI-H23 lung is 85.7%; with NCI-H226 lung it was 89.8%; in the assay on NCI-H322M lung, 109%; in the assay on HOP-62 NSCLC, 108%; with NCI-H460 lung it was 101%; in the assay on HOP-92 NSCLC, 96.7%. The growth in the assay on NCI-H522 lung was 64.2%; with A549/ATCC NSCLC, 83.7%; with 786-0 renal, 101%; in the assay with COLO 205 colon, 108%.

For `COc1cc(/C=C/C(=O)/C=C/c2ccc(-n3ccnc3)cc2)ccc1O`, the growth in the assay on NCI-H23 lung was 60.6%; in the assay with NCI-H226 lung, 77.9%; in the assay with NCI-H322M lung it was 94.8%; in the assay with HOP-62 NSCLC it was 97.9%; with NCI-H460 lung it was 76.4%; in the assay on HOP-92 NSCLC it was 85.2%. Besides, the growth with NCI-H522 lung was 89.5%; in the assay on A549/ATCC NSCLC it was 69.3%; with 786-0 renal it was 107%; in the assay on COLO 205 colon, 52.4%.

Consider `CC(C)[C@H]1CCC2=C3CC[C@]45OC(=O)[C@@]6(CCC(C)(C)C[C@H]64)CC[C@@]5(C)[C@]3(C)CC[C@@]21C`, for which the growth was 54.4% [100 µM] in the assay with NCI-H23 lung; 68.4% [100 µM] in the assay on NCI-H226 lung; 94.5% [100 µM] in the assay on NCI-H322M lung; 76.3% [100 µM] with HOP-62 NSCLC; 71.8% [100 µM] in the assay with NCI-H460 lung; 19.9% [100 µM] in the assay on HOP-92 NSCLC. Also, the growth with NCI-H522 lung was 55.7% [100 µM]; with A549/ATCC NSCLC it was 67.1% [100 µM]; with 786-0 renal, 69.3% [100 µM]; in the assay on COLO 205 colon, 97% [100 µM].

Turning to `Nc1nc(Nc2ccccc2)c2ncn(Cc3cc4c(cc3Br)OCO4)c2n1`, the growth in the assay with NCI-H23 lung is 23.2%; with NCI-H226 lung, 29.4%; in the assay with NCI-H322M lung, 30.2%; with HOP-62 NSCLC, 11.3%; in the assay with NCI-H460 lung, 5.33% (active); in the assay with HOP-92 NSCLC, 40%. Also, the growth in the assay on NCI-H522 lung was -40.5% (active); in the assay on A549/ATCC NSCLC, 13.5%; in the assay with 786-0 renal, 20.3%; with COLO 205 colon it was -38.3% (active).

For `COc1ccc2nc3cc(Cl)ccc3c(Nc3ccc(O)c(CN4CCCC4)c3)c2c1`, the growth in the assay on NCI-H23 lung was 47.3%; in the assay with NCI-H226 lung, 97.5%; in the assay with NCI-H322M lung, 7.91% (active); in the assay with HOP-62 NSCLC, 26.9%; in the assay on NCI-H460 lung it was -27.4% (active); with HOP-92 NSCLC, 31.9%. Further, the growth in the assay on NCI-H522 lung is -40.7% (active); in the assay on A549/ATCC NSCLC it was 27.7%; with 786-0 renal, -21.8% (active); in the assay with COLO 205 colon, -19.8% (active).

As to `C=C(C)[C@@H]1CC[C@]2(C(=O)NCCNCCNCCN)CC[C@]3(C)[C@H](CC[C@@H]4[C@@]5(C)CCC(=O)C(C)(C)[C@@H]5CC[C@]43C)[C@@H]12`, the growth in the assay with NCI-H23 lung was -35.2% [100 µM] (active); in the assay on NCI-H226 lung, 74.3% [100 µM]; with NCI-H322M lung it was -81.1% [100 µM] (active); in the assay on HOP-62 NSCLC, 43.1% [100 µM]; in the assay with NCI-H460 lung, -90.9% [100 µM] (active); in the assay on HOP-92 NSCLC, -65.2% [100 µM] (active). Besides, the growth was -69.7% [100 µM] (active) with NCI-H522 lung, -76.5% [100 µM] (active) in the assay on A549/ATCC NSCLC, -84.5% [100 µM] (active) in the assay with 786-0 renal and -47.5% [100 µM] (active) with COLO 205 colon.

As to `CCCCCCSc1ncnc2nc[nH]c12`, the growth was 92.4% in the assay on NCI-H23 lung; 85.5% in the assay with NCI-H226 lung; 99.9% in the assay on NCI-H322M lung; 95.6% in the assay on HOP-62 NSCLC; 94.5% with NCI-H460 lung; 68.3% in the assay with HOP-92 NSCLC. In addition, the growth is 86.3% in the assay on NCI-H522 lung, 96.1% in the assay on A549/ATCC NSCLC, 89.7% in the assay on 786-0 renal and 95.2% with COLO 205 colon.

As for `COC(=O)[C@H](CC(C)C)NC(=O)NC(=O)NC(=O)CI`, the growth is 73.5% with NCI-H23 lung; 98.5% in the assay with NCI-H226 lung; 98.2% in the assay on NCI-H322M lung; 92.8% in the assay with HOP-62 NSCLC; 85.9% in the assay with NCI-H460 lung; -60.6% (active) in the assay with HOP-92 NSCLC. The growth is -79.2% (active) in the assay with NCI-H522 lung, 98.2% with A549/ATCC NSCLC, -73.5% (active) in the assay on 786-0 renal and -31.4% (active) in the assay with COLO 205 colon.

(Values after PubChem BioAssay (NCI).)
